The source of these data is PubChem BioAssay (NCATS).

Active and inactive are the calls of the source. Calls come from the whole dose curve; as a rule, active = well fitted curve in the direction sought with a large enough effect; inactive = no such curve, though single readings can be large or run the other way.

This experiment is described as follows: qHTS for small molecule inhibitors of Yes1 kinase: Counter Assay (AID 686950).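 Note: no kinase present so only ADP-Glo detection of a fixed ADP amount is tested; luminescence from ADP-Glo reporting ADP in a fixed ATP and ADP mixture.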 The conditions noted are these: series mostly up to 76.9 µM. A digest of the protocol:
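No kinase present; 0.08 mM ATP + 0.02 mM ADP in 50 mM Tris pH 7.5, 10 mM MgCl2, 150 mM NaCl, 1 mM DTT; 20 min compound preincubation, 60 min RT, ADP-Glo luminescence, normalized to ATP/ADP (max) and ATP-only (min).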
In general terms: In qHTS, concentration-response curves come from the screen itself.
For the molecule `CNc1nccc(-c2cccnc2Oc2cc(C(=O)Nc3cccc(C(F)(F)F)c3)ccc2C)n1`, the call was inactive.
For the molecule `C[C@@]12O[C@@H](C[C@]1(O)CO)n1c3ccccc3c3c4c(c5c6ccccc6n2c5c31)CNC4=O`, the molecule was called inactive.
As to `CC(C)(C)c1cnc(CSc2cnc(NC(=O)C3CCNCC3)s2)o1`, the molecule was classed as inactive.
As to `C1=CCOCc2cc(ccc2OCCN2CCCC2)Nc2nccc(n2)-c2cccc(c2)OCC1`, the molecule was classed as inactive.
Turning to `CC[C@H](CO)Nc1nc(NCc2ccccc2)c2ncn(C(C)C)c2n1`, the outcome was inactive.
As for `CN1CCN(c2ccc3nc(-c4c(N)c5c(F)cccc5[nH]c4=O)[nH]c3c2)CC1`, the molecule was called inactive.
As to `CN(C)CC=CC(=O)Nc1cc2c(Nc3ccc(F)c(Cl)c3)ncnc2cc1O[C@H]1CCOC1`, the call was inactive.
In the case of `c1cc(-c2cnn3cc(-c4ccc(OCCN5CCCCC5)cc4)cnc23)ccn1`, the outcome was inactive.
Under `Cc1nc2cnc3ccc(C#Cc4cccnc4)cc3c2n1-c1ccc(C(C)(C)C#N)cc1` stands “inactive”.
For the molecule `COc1cc2c(Oc3ccc(NC(=O)C4(C(=O)Nc5ccc(F)cc5)CC4)cc3F)ccnc2cc1OCCCN1CCOCC1`, the call was inactive.
As for `CC(=O)c1c(C)c2cnc(Nc3ccc(N4CCNCC4)cn3)nc2n(C2CCCC2)c1=O`, the molecule was classed as inactive.
With `CC(C)c1ccccc1Cc1cc(C(=O)Nc2ccc(S(=O)(=O)c3ccccc3C(C)(C)C)cc2)c(O)c(O)c1O` the entry was “inactive”; with `CC(C)c1ccc(Cn2ccc3c4c(N)nc(NC5CC5)nc4ccc32)cc1`, “inactive”.
`Cc1[nH]nc2ccc(-c3cncc(OC[C@@H](N)Cc4ccccc4)c3)cc12`: the call was inactive.
`Cn1cc(-c2[nH]c3cc(NC(=O)[C@H](N)C4CCCCC4)cc4c3c2C=NNC4=O)cn1`: the outcome was inactive.
With `COc1cc(OC2CCN(C)CC2)ccc1Nc1ncc2c(n1)n(C1CCCC1)c(=O)n2C` the entry was “inactive”.
For the molecule `COC(=O)c1ccc2c(C(=Nc3ccc(N(C)C(=O)CN4CCN(C)CC4)cc3)c3ccccc3)c(O)[nH]c2c1`, the molecule was called inactive.
For `CC[C@@H]1C(=O)N(C)c2cnc(Nc3ccc(C(=O)NC4CCN(C)CC4)cc3OC)nc2N1C1CCCC1`, the result was inactive.
Turning to `C[C@@H](Oc1cc(-n2cnc3ccc(CN4CCN(C)CC4)cc32)sc1C(N)=O)c1ccccc1C(F)(F)F`, the molecule was classed as inactive.
Turning to `NC(=O)Nc1cc(-c2cccc(F)c2)sc1C(=O)N[C@H]1CCCNC1`, the molecule was classed as inactive.
For the molecule `CC(C)=CCCC(C)=CCCC(C)=CCSc1ccccc1C(=O)O`, the result was inactive.
For `Cc1cc(Nc2cc(N3CCN(C)CC3)nc(Sc3ccc(NC(=O)C4CC4)cc3)n2)n[nH]1`, the result was inactive.
With `C=CC(=O)N1CCC[C@@H](n2nc(-c3ccc(Oc4ccccc4)cc3)c3c(N)ncnc32)C1`, the molecule was classed as inactive.
Turning to `C[C@@H](Oc1cc(-c2cnn(C3CCNCC3)c2)cnc1N)c1c(Cl)ccc(F)c1Cl`, the outcome was inactive.
Consider `C=CC(=O)Nc1cc2c(Nc3ccc(F)c(Cl)c3)ncnc2cc1OCCCN1CCOCC1`, for which the molecule was called inactive.
As to `CNC(=O)c1cc(Oc2ccc(NC(=O)Nc3cc(C(C)(C)C)nn3-c3ccc4ncccc4c3)c(F)c2)ccn1`, the molecule was classed as inactive.
Regarding `COc1cc2c(Oc3ccc4[nH]c(C)cc4c3F)ncnc2cc1OCCCN1CCCC1`, the outcome was inactive.
Consider `CS(=O)(=O)N1CCN(Cc2cc3nc(-c4cccc5[nH]ncc45)nc(N4CCOCC4)c3s2)CC1`, for which the molecule was called inactive.
As to `COc1cc(=C2C=c3ccccc3=N2)[nH]c1=Cc1[nH]c(C)cc1C`, the molecule was called inactive.
With `CCN1CCN(Cc2ccc(-c3cc4c(N[C@H](C)c5ccccc5)ncnc4[nH]3)cc2)CC1` the entry was “inactive”.
